Unmarked numbers belong to inactive results.
Tests used:
Test in all cases: log2 ratio of Biotin-Ahx-Ub-VS probe labelling (fragment/DMSO); higher = less target engagement (more negative = stronger competition), active = hit call of the paper (q ≤ 0.05, log2 ratio ≤ -1)
Conditions in all cases: compound concentration: 200 uM; treatment time: 3 h
USP19 = molecular target: T1, USP19 (UniProt O94966)
T1 sequence (whole entry): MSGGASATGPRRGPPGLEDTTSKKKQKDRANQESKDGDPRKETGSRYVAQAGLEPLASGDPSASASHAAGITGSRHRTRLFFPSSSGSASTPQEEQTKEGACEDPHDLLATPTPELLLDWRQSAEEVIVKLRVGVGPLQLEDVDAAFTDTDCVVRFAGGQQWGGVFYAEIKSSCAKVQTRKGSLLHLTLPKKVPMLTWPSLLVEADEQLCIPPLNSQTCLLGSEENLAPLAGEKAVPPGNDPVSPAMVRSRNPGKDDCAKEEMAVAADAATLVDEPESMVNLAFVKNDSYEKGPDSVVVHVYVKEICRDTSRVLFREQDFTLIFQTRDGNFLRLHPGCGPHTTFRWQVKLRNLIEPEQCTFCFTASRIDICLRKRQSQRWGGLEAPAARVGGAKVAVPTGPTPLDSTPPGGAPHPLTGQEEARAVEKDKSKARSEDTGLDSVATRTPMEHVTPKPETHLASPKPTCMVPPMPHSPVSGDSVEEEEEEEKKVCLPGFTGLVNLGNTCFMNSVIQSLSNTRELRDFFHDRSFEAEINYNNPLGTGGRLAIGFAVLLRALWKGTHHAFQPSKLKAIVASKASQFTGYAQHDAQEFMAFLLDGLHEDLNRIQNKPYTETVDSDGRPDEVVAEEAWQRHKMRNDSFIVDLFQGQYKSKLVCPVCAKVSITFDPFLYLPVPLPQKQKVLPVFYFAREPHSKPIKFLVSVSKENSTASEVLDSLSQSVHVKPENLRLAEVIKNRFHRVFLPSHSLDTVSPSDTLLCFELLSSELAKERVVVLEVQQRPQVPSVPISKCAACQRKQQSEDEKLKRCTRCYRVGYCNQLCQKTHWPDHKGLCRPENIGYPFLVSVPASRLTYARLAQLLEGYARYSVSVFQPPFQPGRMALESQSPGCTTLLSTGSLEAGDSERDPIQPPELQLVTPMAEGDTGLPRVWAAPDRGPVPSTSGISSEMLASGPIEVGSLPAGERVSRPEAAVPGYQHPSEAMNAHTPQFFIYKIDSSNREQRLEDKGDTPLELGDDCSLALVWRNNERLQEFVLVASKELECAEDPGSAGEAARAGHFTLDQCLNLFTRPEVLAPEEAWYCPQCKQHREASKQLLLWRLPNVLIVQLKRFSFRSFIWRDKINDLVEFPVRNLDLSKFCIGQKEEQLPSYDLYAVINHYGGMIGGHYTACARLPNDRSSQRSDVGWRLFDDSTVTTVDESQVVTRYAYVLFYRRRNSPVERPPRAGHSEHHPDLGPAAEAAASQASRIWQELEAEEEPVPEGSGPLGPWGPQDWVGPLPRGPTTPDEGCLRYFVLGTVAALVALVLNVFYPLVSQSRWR
Procedure, shortened: (§1)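 Values give the average log2 ratio of fragment to vehicle, assessed by unpaired t-test on global-median-normalised Spectronaut label-free quantities. Proteins needed ≥2 unique peptides. HEK293T lysate (495 µg per sample) was treated in triplicate with fragment at 200 µM or vehicle for 3 h and then with Biotin-Ahx-Ub-VS at 0.5 µM final for 1 h. Labelled DUBs were NeutrAvidin-enriched, digested and run by diaPASEF LC-MS/MS.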

USP22 = molecular target: T2, USP22 (UniProt Q9UPT9)
T2 sequence (whole entry): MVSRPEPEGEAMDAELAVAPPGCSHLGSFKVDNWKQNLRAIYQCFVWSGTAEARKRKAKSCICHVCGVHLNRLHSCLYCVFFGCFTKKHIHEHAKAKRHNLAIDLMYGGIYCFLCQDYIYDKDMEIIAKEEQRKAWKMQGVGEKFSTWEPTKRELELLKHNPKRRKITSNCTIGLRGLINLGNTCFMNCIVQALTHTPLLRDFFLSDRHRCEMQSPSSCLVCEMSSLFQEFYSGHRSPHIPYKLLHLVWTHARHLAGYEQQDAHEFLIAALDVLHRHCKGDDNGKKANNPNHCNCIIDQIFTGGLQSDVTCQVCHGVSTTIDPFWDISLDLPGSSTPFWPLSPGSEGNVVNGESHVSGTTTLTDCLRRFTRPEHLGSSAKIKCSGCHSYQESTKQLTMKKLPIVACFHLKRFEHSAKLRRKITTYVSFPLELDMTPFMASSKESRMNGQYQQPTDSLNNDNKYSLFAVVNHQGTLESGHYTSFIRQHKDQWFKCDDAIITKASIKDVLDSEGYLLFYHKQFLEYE
Procedure, shortened: as §1

USP24 = USP24 (UniProt Q9UPU5)
Chain of USP24 (Q9UPU5 whole entry): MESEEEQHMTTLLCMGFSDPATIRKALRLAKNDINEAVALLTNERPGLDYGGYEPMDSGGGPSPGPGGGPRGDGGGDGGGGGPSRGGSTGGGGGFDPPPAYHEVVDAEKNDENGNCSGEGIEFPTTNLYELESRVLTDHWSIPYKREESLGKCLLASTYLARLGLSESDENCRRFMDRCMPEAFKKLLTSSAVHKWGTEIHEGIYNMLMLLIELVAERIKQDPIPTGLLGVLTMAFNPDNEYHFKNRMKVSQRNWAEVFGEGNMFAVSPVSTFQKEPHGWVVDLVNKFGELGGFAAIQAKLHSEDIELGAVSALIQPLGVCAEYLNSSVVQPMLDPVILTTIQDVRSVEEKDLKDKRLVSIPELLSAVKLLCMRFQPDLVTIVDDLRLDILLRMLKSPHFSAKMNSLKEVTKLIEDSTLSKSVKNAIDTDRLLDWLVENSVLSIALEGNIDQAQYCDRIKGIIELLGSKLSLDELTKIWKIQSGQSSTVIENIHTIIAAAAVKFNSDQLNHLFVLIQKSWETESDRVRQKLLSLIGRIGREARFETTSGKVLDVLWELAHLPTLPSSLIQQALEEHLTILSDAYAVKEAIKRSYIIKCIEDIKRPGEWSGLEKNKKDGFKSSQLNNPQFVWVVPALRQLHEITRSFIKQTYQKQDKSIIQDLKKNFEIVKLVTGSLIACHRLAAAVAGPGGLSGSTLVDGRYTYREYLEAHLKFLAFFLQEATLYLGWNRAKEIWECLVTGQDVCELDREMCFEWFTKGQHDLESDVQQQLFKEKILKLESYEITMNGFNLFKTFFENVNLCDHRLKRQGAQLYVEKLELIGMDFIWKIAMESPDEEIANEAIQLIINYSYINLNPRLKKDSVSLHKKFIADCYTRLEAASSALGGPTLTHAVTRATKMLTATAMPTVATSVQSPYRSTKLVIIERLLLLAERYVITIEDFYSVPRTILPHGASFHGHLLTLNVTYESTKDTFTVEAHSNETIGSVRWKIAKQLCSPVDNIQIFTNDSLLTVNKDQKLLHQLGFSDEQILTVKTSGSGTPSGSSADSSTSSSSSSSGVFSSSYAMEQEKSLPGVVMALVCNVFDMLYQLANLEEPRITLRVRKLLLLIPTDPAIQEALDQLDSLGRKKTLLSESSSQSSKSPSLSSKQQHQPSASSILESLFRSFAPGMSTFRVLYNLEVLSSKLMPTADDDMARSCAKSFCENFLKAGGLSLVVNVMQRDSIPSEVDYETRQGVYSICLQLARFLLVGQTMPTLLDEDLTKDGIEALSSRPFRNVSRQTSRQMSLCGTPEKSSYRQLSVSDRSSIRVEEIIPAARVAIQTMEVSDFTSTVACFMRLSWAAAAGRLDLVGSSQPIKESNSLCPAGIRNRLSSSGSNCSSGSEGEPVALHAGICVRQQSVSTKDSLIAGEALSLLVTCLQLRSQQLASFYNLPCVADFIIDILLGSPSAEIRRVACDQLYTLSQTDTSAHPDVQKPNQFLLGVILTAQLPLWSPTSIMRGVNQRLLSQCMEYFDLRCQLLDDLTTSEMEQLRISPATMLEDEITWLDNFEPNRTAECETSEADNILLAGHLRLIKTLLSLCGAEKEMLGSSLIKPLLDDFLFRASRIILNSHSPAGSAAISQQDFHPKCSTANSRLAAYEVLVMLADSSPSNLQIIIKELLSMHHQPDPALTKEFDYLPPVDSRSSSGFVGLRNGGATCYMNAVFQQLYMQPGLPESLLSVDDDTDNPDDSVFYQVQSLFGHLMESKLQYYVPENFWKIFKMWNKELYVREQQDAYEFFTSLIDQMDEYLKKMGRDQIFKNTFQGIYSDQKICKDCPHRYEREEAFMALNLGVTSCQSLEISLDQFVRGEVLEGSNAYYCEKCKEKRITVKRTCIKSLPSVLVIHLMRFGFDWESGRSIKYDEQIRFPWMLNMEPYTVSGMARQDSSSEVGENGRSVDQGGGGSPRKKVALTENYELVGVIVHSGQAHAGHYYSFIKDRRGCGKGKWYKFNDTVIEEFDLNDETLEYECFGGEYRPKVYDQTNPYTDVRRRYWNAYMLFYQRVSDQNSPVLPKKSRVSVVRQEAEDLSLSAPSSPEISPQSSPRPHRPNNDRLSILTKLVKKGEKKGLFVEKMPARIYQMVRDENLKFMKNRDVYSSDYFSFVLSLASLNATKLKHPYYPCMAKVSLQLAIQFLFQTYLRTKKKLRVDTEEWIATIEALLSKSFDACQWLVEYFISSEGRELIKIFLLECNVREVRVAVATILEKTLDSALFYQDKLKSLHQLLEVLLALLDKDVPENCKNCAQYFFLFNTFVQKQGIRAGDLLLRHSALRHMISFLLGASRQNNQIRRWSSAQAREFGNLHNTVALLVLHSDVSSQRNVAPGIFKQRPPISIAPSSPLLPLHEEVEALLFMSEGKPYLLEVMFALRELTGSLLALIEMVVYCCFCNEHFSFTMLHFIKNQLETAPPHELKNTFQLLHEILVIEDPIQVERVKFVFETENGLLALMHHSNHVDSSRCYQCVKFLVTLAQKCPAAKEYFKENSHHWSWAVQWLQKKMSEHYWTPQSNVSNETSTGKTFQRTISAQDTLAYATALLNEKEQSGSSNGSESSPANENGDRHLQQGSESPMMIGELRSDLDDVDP
Procedure, shortened: as §1

USP25 = molecular target: T3, USP25 (UniProt Q9UHP3)
T3 sequence (whole entry): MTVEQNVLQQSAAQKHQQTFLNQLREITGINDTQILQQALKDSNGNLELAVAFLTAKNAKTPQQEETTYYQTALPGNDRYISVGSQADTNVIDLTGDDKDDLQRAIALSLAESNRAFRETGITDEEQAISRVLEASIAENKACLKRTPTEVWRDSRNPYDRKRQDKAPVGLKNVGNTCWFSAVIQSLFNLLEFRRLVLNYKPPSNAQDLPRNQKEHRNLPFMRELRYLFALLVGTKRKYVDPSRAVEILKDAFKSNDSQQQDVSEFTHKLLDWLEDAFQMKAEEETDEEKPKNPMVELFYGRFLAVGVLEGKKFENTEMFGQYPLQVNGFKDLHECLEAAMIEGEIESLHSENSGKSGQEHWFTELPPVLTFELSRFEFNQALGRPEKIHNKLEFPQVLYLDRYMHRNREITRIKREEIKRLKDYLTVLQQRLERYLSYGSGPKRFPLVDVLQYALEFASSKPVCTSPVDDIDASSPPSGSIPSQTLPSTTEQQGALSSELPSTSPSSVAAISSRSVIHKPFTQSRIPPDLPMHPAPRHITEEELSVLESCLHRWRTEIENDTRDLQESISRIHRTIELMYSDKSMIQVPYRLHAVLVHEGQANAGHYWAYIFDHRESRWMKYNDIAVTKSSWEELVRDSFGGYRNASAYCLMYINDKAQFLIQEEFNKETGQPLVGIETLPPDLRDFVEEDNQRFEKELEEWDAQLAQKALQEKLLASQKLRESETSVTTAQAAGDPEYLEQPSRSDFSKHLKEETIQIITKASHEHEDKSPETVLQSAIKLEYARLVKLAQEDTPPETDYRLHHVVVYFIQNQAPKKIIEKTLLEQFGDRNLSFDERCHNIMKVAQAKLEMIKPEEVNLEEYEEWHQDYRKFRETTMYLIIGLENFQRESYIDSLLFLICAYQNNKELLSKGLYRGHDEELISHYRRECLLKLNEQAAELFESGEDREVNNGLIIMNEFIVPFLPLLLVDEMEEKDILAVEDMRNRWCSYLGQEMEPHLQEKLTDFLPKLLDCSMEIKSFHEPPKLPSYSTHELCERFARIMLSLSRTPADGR
Procedure, shortened: as §1

USP28 = molecular target: T4, USP28 (UniProt Q96RU2)
T4 sequence (whole entry): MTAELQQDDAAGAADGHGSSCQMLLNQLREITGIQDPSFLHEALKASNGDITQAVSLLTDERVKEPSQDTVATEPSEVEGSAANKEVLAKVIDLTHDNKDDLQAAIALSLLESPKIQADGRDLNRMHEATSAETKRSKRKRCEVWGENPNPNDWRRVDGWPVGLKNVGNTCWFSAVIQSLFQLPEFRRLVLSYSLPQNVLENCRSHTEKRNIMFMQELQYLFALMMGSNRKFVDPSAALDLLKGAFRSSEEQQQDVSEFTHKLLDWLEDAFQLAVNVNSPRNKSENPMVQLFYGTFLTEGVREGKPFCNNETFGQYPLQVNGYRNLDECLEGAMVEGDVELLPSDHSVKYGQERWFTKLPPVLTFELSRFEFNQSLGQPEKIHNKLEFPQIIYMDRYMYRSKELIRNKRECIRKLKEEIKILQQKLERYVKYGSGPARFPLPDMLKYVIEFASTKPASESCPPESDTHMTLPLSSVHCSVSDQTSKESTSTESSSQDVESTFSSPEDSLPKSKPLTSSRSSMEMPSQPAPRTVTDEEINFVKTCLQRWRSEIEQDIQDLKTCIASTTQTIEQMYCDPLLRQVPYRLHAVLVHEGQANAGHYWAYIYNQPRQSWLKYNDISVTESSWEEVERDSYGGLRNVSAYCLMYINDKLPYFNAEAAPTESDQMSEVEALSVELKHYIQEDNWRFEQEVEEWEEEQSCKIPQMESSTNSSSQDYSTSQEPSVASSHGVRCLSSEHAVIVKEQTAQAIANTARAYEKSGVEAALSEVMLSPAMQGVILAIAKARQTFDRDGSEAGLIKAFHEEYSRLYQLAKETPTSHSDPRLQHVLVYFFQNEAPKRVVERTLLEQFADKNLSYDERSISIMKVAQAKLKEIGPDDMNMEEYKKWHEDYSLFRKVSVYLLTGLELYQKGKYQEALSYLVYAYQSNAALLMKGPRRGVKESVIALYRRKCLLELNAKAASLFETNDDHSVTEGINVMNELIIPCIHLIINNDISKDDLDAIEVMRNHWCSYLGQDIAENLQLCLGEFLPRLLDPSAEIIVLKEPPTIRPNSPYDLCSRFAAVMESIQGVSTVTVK
Procedure, shortened: as §1

CN(C(=O)CCl)c1nc2ccccc2s1
log2 ratio of Biotin-Ahx-Ub-VS probe labelling (USP19): -0.126
log2 ratio of Biotin-Ahx-Ub-VS probe labelling (USP22): -0.0338
log2 ratio of Biotin-Ahx-Ub-VS probe labelling (USP24): -1.2 (active)
log2 ratio of Biotin-Ahx-Ub-VS probe labelling (USP25): -0.235
log2 ratio of Biotin-Ahx-Ub-VS probe labelling (USP28): -0.444
